Measurements reported in PubChem BioAssay AID1117358 (Southern Research Institute, 2015).
Among all 2,300 compounds or so, about 160 (7%) were called active. The rule behind the calls is not given here. Only a sample is shown. Results with a measured potency or affinity are listed apart.

Assay: viability loss in Vero cells – cytotoxicity control for Vif-APOBEC3G degradation inhibitor project, dose response (AID 1117358)
Settings: CellTiter-Glo ATP luminescence, 72 h; series mostly up to 40 µM
For `Cc1cccc(CCNC(=O)CCc2nc(-c3ccccc3F)no2)c1`, the outcome was “inactive”.
With `O=C(N/N=C/C=C\c1ccco1)c1cccnc1` the outcome was “inactive”.
In the case of `Cc1cc(C)nc(N(C#N)CN2C(=O)c3ccccc3S2(=O)=O)n1`, the outcome is reported as “inactive”.
In the case of `COc1ccc(OC)c(-c2cc(C(=O)NCc3cccs3)no2)c1`, the outcome is reported as “inactive”.
In the case of `COC(=O)CSc1nnc(CNC(=O)c2cccs2)n1-c1cc(OC)ccc1OC`, the outcome is reported as “inactive”.
In the case of `c1ccc2c(c1)ccc1nnc(SCc3ccc4c(c3)OCO4)n12`, the outcome is reported as “inactive”.
With `CCOC(=O)NC1(NC2CCCCC2)Oc2ccccc2O1` the outcome was “inactive”.
For `CC(C)(C)NC(=O)C1N(c2cccnc2)C(=O)C2C(C(=O)Nc3ccccc3F)C3(C)C=CC21O3` (stereo not drawn), the outcome was “inactive”.
For `O=S(=O)(c1ccc(Cl)s1)N1CCN(Cc2ccccc2)CC1`, the outcome was “inactive”.
For `O=C(CN1CCN(S(=O)(=O)c2ccc(Cl)cc2)CC1)Nc1ccc2c(c1)OCCO2`, the outcome was “inactive”.
For `CCC(C)(C)C1CCc2c(sc(NC(=O)c3ccoc3C)c2C(N)=O)C1` (stereo not drawn), the outcome was “inactive”.
For `O=C(CSc1nnc(-c2cccnc2)n1Cc1ccco1)c1ccc(Br)cc1`, the outcome was “inactive”.
In the case of `Cc1c(C(=O)Nc2ccc(Cl)cc2)c2ccccn2c1CCc1ccncc1`, the outcome is reported as “inactive”.
With `C/C(=C/C(=O)NCc1ccccc1)C(=O)O` the outcome was “inactive”.
In the case of `O=C(O)CCC(=O)NNC(=O)CCC(=O)NCc1ccccc1`, the outcome is reported as “inactive”.
With `Cc1cc(F)ccc1S(=O)(=O)Nc1ccccc1C(=O)Nc1ccc2[nH]c(=O)[nH]c2c1` the outcome was “inactive”.
With `COC(=O)c1ccccc1NC(=O)C1CCCC1` the outcome was “inactive”.
With `COc1ccc(NC(=O)/C(C#N)=C\c2cc(C)n(-c3ccc(Oc4ccc([N+](=O)[O-])cn4)cc3)c2C)cc1` the outcome was “inactive”.
With `Cc1ccc(Cc2cnc(NC(=O)/C(C#N)=C/c3ccc(-c4ccc([N+](=O)[O-])cc4)o3)s2)cc1` the outcome was “inactive”.
With `O=C(NCc1ccc(F)cc1)c1c(O)c2cccc3c2n(c1=O)CCC3` the outcome was “inactive”.
In the case of `CCSC1=C(C#N)C(c2cccs2)C(C(=O)OC)=C(C)N1` (stereo not drawn), the outcome is reported as “inactive”.
In the case of `CCn1c(=O)c(C(=O)NCc2ccccn2)c(O)c2ccccc21`, the outcome is reported as “inactive”.
For `CCOC(=O)c1c(O)c2ccccc2n(-c2ccccc2)c1=O`, the outcome was “inactive”.
In the case of `Cc1ccc2cc3c(NC(=O)c4cccnc4)nn(C)c3nc2c1`, the outcome is reported as “inactive”.
With `CN(C)C(CNC(=O)c1cccnc1Sc1ccccc1)c1ccco1` (stereo not drawn) the outcome was “inactive”.
In the case of `O=C(c1cnn2c(C(F)F)cc(C3CC3)nc12)N1CCc2ccccc2C1`, the outcome is reported as “inactive”.
With `O=C(NC1CCCC1)c1ccc(CNc2c(N3CCOCC3)c(=O)c2=O)cc1` the outcome was “inactive”.
For `CN(C)[C@H]1N(C(=O)c2ccc(Br)cc2)N=C2c3ccccc3S(=O)(=O)N21`, the outcome was “inactive”.
With `Cc1cc(C(=O)CN2C(=O)c3ccccc3S2(=O)=O)c(C)n1CC1CCCO1` (stereo not drawn) the outcome was “inactive”.
In the case of `Cc1c(NS(=O)(=O)c2cccc(C(=O)NCc3ccncc3)c2)c(=O)n(-c2ccccc2)n1C`, the outcome is reported as “inactive”.
For `O=C(CCCc1ccccc1)N1CCN(c2ccc([N+](=O)[O-])cc2)CC1`, the outcome was “inactive”.
In the case of `Cc1ccc(-c2nc3s/c(=C\c4ccco4)c(=O)n3n2)cc1`, the outcome is reported as “inactive”.
For `O=C(NCC1CCCO1)c1cc(-c2ccco2)nc2ccccc12` (stereo not drawn), the outcome was “inactive”.
With `CCCC(=O)Nc1cccc(-c2nc3ccccc3o2)c1` the outcome was “inactive”.
With `CCn1c(SCC(=O)n2nc(C)cc2C)nnc1-c1ccc2c(c1)OCO2` the outcome was “inactive”.
With `Cc1c(/C=N\NC(=O)c2csc3ccccc23)cnn1C` the outcome was “inactive”.
In the case of `CN(CCOCCOc1ccc2ccccc2c1)Cc1ccccc1`, the outcome is reported as “inactive”.
With `Cc1cc(NC(=O)c2cncc(Br)c2)no1` the outcome was “inactive”.
With `O=C(O)c1cc(-c2ccc(N3CCOCC3)cc2)nn1-c1ccc(F)cc1F` the outcome was “inactive”.
For `CC(=O)C1=C(O)C(=O)N(Cc2ccco2)C1c1ccc(F)cc1` (stereo not drawn), the outcome was “inactive”.
In the case of `COc1ccc(N2C(=O)C3CCCN3C2c2ccc(C)cc2)cc1` (stereo not drawn), the outcome is reported as “inactive”.
With `Cc1[nH]c2ccccc2c1C(=O)Cn1c(=O)oc2ccccc21` the outcome was “inactive”.
With `Cc1[nH]c2ccccc2c1C(=O)CN1CCC(C(N)=O)(N2CCCCC2)CC1` the outcome was “inactive”.
With `Cc1nn(Cc2ccc(Cl)cc2)c(C)c1NC(=O)c1cc(-c2ccc3c(c2)OCO3)on1` the outcome was “inactive”.
With `Cc1nn(Cc2ccccc2)c(C)c1NC(=O)Cn1nc([N+](=O)[O-])c(Cl)c1C` the outcome was “inactive”.
With `CC1(C)Oc2ccc(C(=O)NC3CCCC3)cc2N(CC(=O)NC2CCCC2)C1=O` the outcome was “inactive”.
In the case of `CCOc1ccc(N(CC(=O)NC(C)(C)C)S(=O)(=O)c2c(C)noc2C)cc1`, the outcome is reported as “inactive”.
In the case of `Cn1nnnc1SCC(=O)NCc1ccco1`, the outcome is reported as “inactive”.
With `CN(C)S(=O)(=O)N1CCC(CCCC2CCN(S(=O)(=O)N(C)C)CC2)CC1` the outcome was “inactive”.
In the case of `Cc1ccc(NC(=O)COc2ccccc2C(=O)Nc2ccccc2)cc1Cl`, the outcome is reported as “inactive”.
In the case of `O=C(C/C=N/OCc1c(Cl)cccc1Cl)c1ccc(Cl)cc1`, the outcome is reported as “inactive”.
For `Cc1cc(C)cc(NCc2cc3c(cc2[N+](=O)[O-])OCO3)c1`, the outcome was “inactive”.
For `O=C(Oc1ccccc1)c1cccc2cccnc12`, the outcome was “inactive”.
In the case of `CC(C)c1ccc(NC(=O)C(c2ccccc2)N2CCC3(CC2)OCCO3)cc1` (stereo not drawn), the outcome is reported as “inactive”.
In the case of `Oc1cccc(/C=N/c2c(-c3ccco3)nc3ccccn23)c1`, the outcome is reported as “inactive”.
With `CCC(c1nnnn1C(C)(C)CC)N(CCCO)Cc1cc2cc(C)cc(C)c2[nH]c1=O` (stereo not drawn) the outcome was “inactive”.
For `Cc1cccc(-n2c(Cc3cc(=O)[nH]c(=O)[nH]3)nnc2SCC(=O)NCC2CCCO2)c1` (stereo not drawn), the outcome was “inactive”.
For `CC(NC(=O)c1cccs1)C(c1cccs1)N1CCN(Cc2ccccc2)CC1` (stereo not drawn), the outcome was “inactive”.
In the case of `CCOC(=O)c1c(NC(=O)c2cc(CC(C)C)on2)sc(C(C)=O)c1C`, the outcome is reported as “inactive”.
In the case of `N#CC1=C(Nc2ccccc2)SC=C(c2ccc(Br)cc2)N=C1N1CCOCC1`, the outcome is reported as “inactive”.
In the case of `Cc1nc2ccc(S(=O)(=O)N(C)CC(=O)N3CCc4ccccc43)cc2s1`, the outcome is reported as “inactive”.
In the case of `COc1cccc(-c2nnc(SCC(=O)N3CCOCC3)o2)c1`, the outcome is reported as “inactive”.
With `CCOc1ccc(Cl)cc1S(=O)(=O)N1CCN(c2ccc(F)cc2)CC1` the outcome was “inactive”.
For `CCOc1ccc(C2=[N+]([O-])C(C)(C)N(O)C2(C)C)cc1`, the outcome was “inactive”.
In the case of `O=C(Oc1cccnc1)c1ccc(Cl)cc1`, the outcome is reported as “inactive”.
In the case of `CC1=CC(C)(C)Nc2ccc(OC(=O)CN3C(=O)c4cccc5cccc(c45)C3=O)cc21`, the outcome is reported as “inactive”.
With `Cc1ccc(-c2ccc(CCC(=O)O)n2NC(N)=S)cc1` the outcome was “inactive”.
For `Cc1cc(-c2[nH]nc3c2C(c2cccc(O)c2)C(C#N)=C(N)O3)c(C)s1` (stereo not drawn), the outcome was “inactive”.
